In all, about 220,000 compounds went through this assay and about 910 (0.41%) were called active.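 The calls were made as follows: active = primary inhibition above the hit cutoff, then over 50% inhibition at one or more dose response concentrations (cut at about 23% in these data, passing the limit was not always enough); inconclusive = conflicting primary data, or primary hits not chosen for dose response; inactive = low primary inhibition, or under 50% at every dose.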 The entries come from a sample that favours actives as a whole. Entries with a potency or affinity are not part of this list.
What follows are compounds tested against Aminopeptidase N (Plasmodium falciparum (isolate 3D7)) (UniProt O96935) (assay: malaria alanyl aminopeptidase activity blockers – biochemical, fluorogenic H-Leu-NHMec substrate, 1536-well (AID 1445;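 also: plate controls were DMSO full reaction for no effect and no enzyme background for full effect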)). Details: recombinant M1AAP, H-Leu-NHMec fluorogenic kinetic assay; at 30 µM, hits give high values unless noted.
Sequence of Aminopeptidase N (Plasmodium falciparum (isolate 3D7)) (O96935 whole entry, looked up): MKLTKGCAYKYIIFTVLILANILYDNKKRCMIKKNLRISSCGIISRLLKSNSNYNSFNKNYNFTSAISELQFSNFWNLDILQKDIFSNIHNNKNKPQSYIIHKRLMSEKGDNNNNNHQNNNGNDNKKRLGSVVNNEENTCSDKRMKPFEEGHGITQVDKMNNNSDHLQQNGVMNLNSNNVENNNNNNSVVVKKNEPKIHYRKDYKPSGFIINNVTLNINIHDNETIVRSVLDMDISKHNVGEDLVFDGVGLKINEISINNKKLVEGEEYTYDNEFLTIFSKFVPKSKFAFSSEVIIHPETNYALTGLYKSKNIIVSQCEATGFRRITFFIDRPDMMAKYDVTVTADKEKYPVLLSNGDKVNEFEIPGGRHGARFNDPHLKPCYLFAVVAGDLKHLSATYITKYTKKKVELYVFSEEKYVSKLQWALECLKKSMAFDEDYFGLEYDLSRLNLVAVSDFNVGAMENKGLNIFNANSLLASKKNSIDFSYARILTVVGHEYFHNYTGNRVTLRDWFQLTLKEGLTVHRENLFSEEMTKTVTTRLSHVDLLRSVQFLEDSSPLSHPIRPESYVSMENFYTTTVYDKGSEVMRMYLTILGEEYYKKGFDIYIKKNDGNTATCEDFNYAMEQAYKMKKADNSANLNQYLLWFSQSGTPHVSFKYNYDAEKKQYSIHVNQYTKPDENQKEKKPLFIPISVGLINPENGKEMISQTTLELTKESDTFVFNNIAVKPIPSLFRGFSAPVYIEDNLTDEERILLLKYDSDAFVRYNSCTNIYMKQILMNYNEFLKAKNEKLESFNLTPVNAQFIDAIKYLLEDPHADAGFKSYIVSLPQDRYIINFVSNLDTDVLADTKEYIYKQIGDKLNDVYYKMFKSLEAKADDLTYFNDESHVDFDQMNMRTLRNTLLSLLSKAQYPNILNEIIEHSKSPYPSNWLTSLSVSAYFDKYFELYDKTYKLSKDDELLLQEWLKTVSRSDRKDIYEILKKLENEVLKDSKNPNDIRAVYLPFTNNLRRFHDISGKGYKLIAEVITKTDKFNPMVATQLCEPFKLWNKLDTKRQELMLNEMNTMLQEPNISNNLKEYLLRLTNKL

Structure (SMILES) | inhibition
Cc1cc([N+](=O)[O-])ccc1NC(=S)NC(=O)Cc1ccccc1 | 23.7% (active)
O=C(CN1CCN(C(=O)c2cccc(F)c2)CC1)NC1CCCCC1 | -4.11% (inactive)
Cc1cc(/C=C2/C(=N)N3C(=NC2=O)SN=C3S(C)(=O)=O)c(C)n1-c1ccc(F)cc1 | 14.2% (inactive)
COc1ccccc1-c1nn2c(C(F)(F)F)nnc2s1 | 4.63% (inactive)
CNc1oc(/C=C/c2ccccc2)nc1C#N | 3.76% (inactive)
O=C(Cc1ccccc1)Nn1c(-c2ccccc2)nc2ccccc2c1=O | 3.49% (inactive)
CC1CCCCC1NC(=O)CSc1nnnn1-c1ccccc1 (centres undefined) | 2.02% (inactive)
CCc1ccc2nc(N3C(=O)C(O)=C(C(=O)c4ccco4)C3c3cccs3)sc2c1 (centres undefined) | 14.9% (inactive)
O=c1cc(/N=C/c2coc3cc(Br)ccc3c2=O)[nH]c(=S)[nH]1 | 18.8% (inactive)
Nc1nonc1C(=O)N/N=C/c1ccc(-c2cccc(C(=O)O)c2)o1 | 16.9% (inactive)
Cc1c(CCC(=O)O)c(=O)oc2cc3oc4c(c3cc12)CCCC4 | 8.26% (inactive)
COc1cc(OC)c2c(C)cc(=O)oc2c1C(CCN1CCN(c2ccccc2)CC1)c1ccc2c(c1)OCO2 (centres undefined) | 1.4% (inactive)
CCCS(=O)(=O)N1CCC(C(=O)c2cccc(C(F)(F)F)c2)CC1 | 23.4% (active)
O=Cc1ccc(-c2ccc(C(=O)O)cc2)o1 | 7.72% (inactive)
CN1C(=O)/C(=N\OC(=O)c2cccc3ccccc23)c2ccccc21 | 5.56% (inactive)
CC(C)c1ccc(-c2csc(NC(=O)c3cccs3)c2C(=O)O)cc1 | 8.46% (inactive)
O=C(N/N=C/c1ccco1)c1cc(Br)ccc1OCc1ccccc1 | 4.59% (inactive)
O=C(O)c1ccccc1-c1ccc(/C=C/c2cc(C(F)(F)F)[nH]c(=O)n2)o1 | 15.6% (inactive)
COc1ccc(N(C(=O)C(C)C)S(=O)(=O)c2ccc3c(c2)n(C)c(=O)n3C)cc1 | 4.01% (inactive)
Nc1c(C(=O)N2CCOCC2)sc(=S)n1-c1ccccc1 | 24.9% (active)
O=C(Nc1ccc2nn(-c3ccccc3)nc2c1)c1cccs1 | -15.1% (inactive)
Cc1cccc(C(=O)Oc2ccc(/C=N/NC(=O)c3ccccc3O)cc2)c1 | 3.44% (inactive)
COc1cc(/C=C(\C#N)C(N)=O)ccc1OS(=O)(=O)c1ccc(C)cc1 | 12.9% (inactive)
CN1CCc2c(sc3c2C(=O)NC(c2cccs2)N3)C1 (centres undefined) | 11.5% (inactive)
S=C(Nc1ccc(Br)cc1)N1CCn2cccc2C1c1cccnc1 (centres undefined) | 10.1% (inactive)
CCCCCn1c(NC2CCCCC2)nc2c1c(=O)[nH]c(=O)n2C | 9.39% (inactive)
O=C(NCCc1ccccc1)c1ccncc1 | -0.47% (inactive)
O=C(CSc1ncn[nH]1)Nc1ccccc1-c1ccccc1 | -4.4% (inactive)
CCOC(=O)c1sc2nc3c(SCC(=O)O)cc(C(=O)c4ccccc4O)cn3c(=O)c2c1C | 9.02% (inactive)
